Data on 29 compounds can be found in PubChem BioAssay (Tox21).

Structures are written as SMILES. Several values for one entry are separate records, joined by “and”; a condition that tells them apart may be missing. Equal entries are not always repeated. Inconclusive results are not listed. More than one record can exist for a structure, and the calls need not agree. Activity calls are given as the source filed them. Unless noted, calls follow the shape of the dose curve; as a rule, active = well fitted curve in the direction sought with a large enough effect in the repeat runs; inconclusive = weak or mixed curves; inactive = no such curve, though single readings can be large; an effect the other way counts as inactive or inconclusive.

The nature of assay [1]: qHTS assay for small molecule agonists of the p53 signaling pathway (AID 651631; calls by dose curve; also: nearly all actives have a fitted effect of over 15% in size; also: potency is read from the fitted curve at half-maximal effect). The conditions noted are these: HCT-116 p53RE-bla reporter, beta-lactamase FRET ratio, 16 h; series mostly up to 73.3 µM. An outline of the steps: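 We treat p53RE-bla HCT-116 cells with compounds for 16 h at 37 °C, add LiveBLAzer B/G FRET substrate for 2 h at room temperature, and measure fluorescence intensity.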
In general terms: Quantitative high-throughput screening tests each substance at several concentrations.

A short description of assay [2]: qHTS assay for small molecules that induce genotoxicity in human embryonic kidney cells expressing luciferase-tagged ATAD5 (AID 651632). Also: nearly all actives have a fitted effect of over 15% in size. The conditions noted are these: HEK293T ATAD5-luciferase induction, 16 h; series mostly up to 83.3 µM. In a few lines:
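DMSO vehicle served as the control. HEK293T reporter cells, 16 hr at 37C, then 30 min Amplite at room temperature; ATAD5 induction is measured as luciferase activity.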

Assay [3] is described as follows: qHTS assay for small molecule agonists of the p53 signaling pathway - cell viability (AID 651633; calls by dose curve; also: nearly all actives have a fitted effect of over 30% in size; also: potency is read from the fitted curve at half-maximal effect). The conditions noted are these: p53RE-bla HCT-116 viability, ATP luminescence, 16 h; series mostly up to 83.3 µM. An outline of the steps: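 p53RE-bla cells, seeded at 4,000 per well and rested 5 h at 37 C/5% CO2, received compounds in DMSO for 16 h at 37 C. CellTiter-Glo was then added, and luminescence was read after 30 min at room temperature to gauge cytotoxicity.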

Assay [4] is described as follows: qHTS assay for small molecules that induce genotoxicity in human embryonic kidney cells expressing luciferase-tagged ATAD5 - cell viability (AID 651634; calls by dose curve; also: nearly all actives have a fitted effect of over 25% in size; also: potency is read from the fitted curve at half-maximal effect). Conditions: HEK293T ATAD5-luc cells viability, CellTiter-Fluor, 15.5 h; series mostly up to 83.3 µM. In a few lines:
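Here HEK293T cells with the ATAD5 luciferase reporter are incubated with test compounds for 15.5 hr, and cytotoxicity is then gauged by measuring protease activity in live cells using fluorescence.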

Assay [5] in a line: qHTS assay for small molecule disruptors of the mitochondrial membrane potential - cell viability (AID 720634; calls by dose curve; also: nearly all actives have a fitted effect of over 20% in size; also: potency is read from the fitted curve at half-maximal effect). Conditions: HepG2 viability, ATP luminescence (CellTiter-Glo), 1 h; series mostly up to 83.2 µM. In a few lines:
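Viability of HepG2 cells is scored from ATP content by luminescence; cells are exposed to compound for 1 hr at 37 C and 5% CO2, then dosed with m-MPI dye before the CellTiter-Glo reagent.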

Assay [6] can be described thus: qHTS assay for small molecule disruptors of the mitochondrial membrane potential (AID 720635). Also: potency is read from the fitted curve at half-maximal effect. Conditions: HepG2 mitochondrial membrane potential, Mito-MPS dye ratio; series mostly up to 83.2 µM. An outline of the steps: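 HepG2 cells (2,000/well) attached overnight at 37C, then took compound for 1 hr at 37C, 5% CO2. Mito-MPS dye was added for 30 min; fluorescence was read at 490/535 nm (monomers) and 540/590 nm (aggregates).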

A short description of assay [7]: qHTS assay to test for compound auto fluorescence at 590 nm (red) in HepG2 cells (AID 720674). The conditions noted are these: HepG2 autofluorescence, red 540/590 nm, 1 h; series mostly up to 91.3 µM. In a few lines:
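Compound auto-fluorescence is scored relative to Rose Bengal sodium, measured at 540/590 nm in live HepG2 cultures after 1 hr compound contact (37 C, 5% CO2).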

Assay [8] can be described thus: qHTS assay to test for compound auto fluorescence at 535 nm (green) in HepG2 cells (AID 720675). The conditions noted are these: green autofluorescence 485/535 nm, 1 h; series mostly up to 91.3 µM.
Assay [9] in a line: qHTS assay to test for compound auto fluorescence at 460 nm (blue) in HEK293 cells (AID 720678). Conditions: blue autofluorescence 405/460 nm; series mostly up to 91.3 µM. In a few lines: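 HEK293 cells (2,000/well, medium with 10% dialyzed FBS) attached 4-5 hr, then exposed to compound overnight at 37C, 5% CO2. Blue fluorescence read at 405/460 nm, with triamterene as reference fluorophore.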

Assay [10] is described as follows: qHTS assay to test for compound auto fluorescence at 590 nm (red) in HEK293 cells (AID 720679). The conditions noted are these: red autofluorescence 540/590 nm; series mostly up to 91.3 µM. An outline of the steps:
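HEK293 cells (2,000/well, 10% dialyzed FBS) attached 4-5 hr, then dosed with compound or DMSO and incubated overnight at 37C, 5% CO2. Red fluorescence read at 540/590 nm, Rose Bengal sodium as reference fluorophore.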

For the compound `COCC(=O)N(c1c(C)cccc1C)C(C)C(=O)OC` (centres undefined), the Potency result in [1], in assay [3], in [4], in assay [5] and in [6] was “inactive” throughout. For the same compound, the call in assay [2], in assay [7], in [8], in [9] and in assay [10] was inactive.
In the case of `OCCOc1ccccc1`, the Potency entry in [1], in assay [3], in [4] and in assay [5] was “inactive” throughout. Further, the result in assay [2], in [7], in [8], in [9] and in [10] was inactive.
On to `CCOP(=S)(OCC)Oc1ccc2c(C)c(Cl)c(=O)oc2c1`, for which the Potency entry in [1], in assay [3] and in [4] was “inactive” each time. Besides, the Potency entry was “inactive and 24.3 µM (active)” in assay [5]; 19.5 µM (active) and 61.1 µM (active) in assay [6]. Moreover, the call in assay [7], in [8], in assay [9] and in assay [10] was inactive.
For `C1CCC(NC2CCCCC2)CC1`, the Potency result in [1], in assay [3], in assay [4] and in assay [5] was “inactive” each time. In addition, the compound was called inactive in assay [2], in assay [7], in [8], in assay [9] and in assay [10].
`CCCCCCCCCCCCCCCCn1cc[n+](C)c1`: the Potency result in [1] is “inactive”. The compound was called inactive in [2], in assay [7], in assay [8], in assay [9] and in [10]. In addition, in [3], the Potency is 27.9 µM (active) and 69.2 µM (active) and 30.7 µM (active).
Take `CCCC[N+]1(C)CCCC1`: the Potency result in [1], in assay [3], in [4], in assay [5] and in assay [6] was “inactive” throughout. Further, the compound was classed as inactive in [2], in [7], in [8], in [9] and in [10].
On to `O=C(O)COc1ccc(Cl)cc1Cl`, for which the Potency result in assay [1], in assay [3], in assay [4] and in [5] was “inactive” in each case. For the same compound, the compound was called inactive in assay [7], in assay [8], in [9] and in assay [10].
Take `C=CCOC(Cn1ccnc1)c1ccc(Cl)cc1Cl` (centres undefined): the call in assay [2], in assay [7], in assay [8], in [9] and in assay [10] was inactive. The Potency entry in [3], in [4] and in assay [5] was “inactive” in each case.
For the compound `CCC[N+]1(C)CCCC1`, the result in assay [2], in assay [7], in assay [8], in [9] and in [10] was inactive. The Potency entry in [3], in [4], in [5] and in [6] was “inactive” each time.
For `CCCC[n+]1cccc(C)c1`, the Potency result in [1], in assay [3], in assay [4], in [5] and in [6] was “inactive” in each case. In addition, the outcome in assay [2], in [7], in assay [8], in [9] and in assay [10] was inactive.
In the case of `Nc1ccc(-c2ccc(N)c(Cl)c2)cc1Cl`, the Potency in [1] is 9.74 µM (active) and 12.8 µM (active) and 21.7 µM (active); in assay [3], 54.8 µM (active) and inactive; in assay [4], 54.8 µM (active) and 57 µM (active) and 54.5 µM (active); in assay [5] it was 27.4 µM (active) and 50.8 µM (active) and 34.4 µM (active). Further, the compound was classed as inactive in assay [2], in assay [7], in assay [8], in [9] and in assay [10].
As for `CNC`, the Potency entry in assay [1], in assay [3] and in assay [5] was “inactive” each time. The outcome in [7], in assay [8], in [9] and in assay [10] was inactive.
For `O=P1(N(CCCl)CCCl)NCCCO1` (centres undefined), the Potency result in [1], in assay [3], in assay [4] and in assay [5] was “inactive” each time. For the same compound, the call in [2], in assay [7], in assay [8], in [9] and in assay [10] was inactive.
In the case of `CC[n+]1ccccc1`, the result in [2], in [7], in assay [8], in assay [9] and in assay [10] was inactive. Also, the Potency entry in [3], in assay [4] and in assay [5] was “inactive” throughout.
`O=C(O)CC(O)(CC(=O)O)C(=O)O`: the Potency result in assay [1], in [3], in assay [4] and in assay [5] was “inactive” each time. The result in [2], in assay [7], in assay [8], in [9] and in assay [10] was inactive.
Take `CCNc1nc(Cl)nc(NCC)n1`: the Potency result in [1], in [3], in assay [4], in [5] and in assay [6] was “inactive” in each case. Further, the compound was classed as inactive in assay [2], in [7], in [8], in assay [9] and in assay [10].
Turning to `O=C(O)C(Cl)(Cl)Cl`, the Potency result in [1], in assay [3], in assay [4] and in assay [5] was “inactive” in each case. For the same compound, the compound was called inactive in [2], in assay [7], in [8], in assay [9] and in assay [10].
Consider `COc1ccc(N)cc1`, for which the Potency entry in assay [1], in [3], in assay [4], in assay [5] and in assay [6] was “inactive” each time. Also, the outcome in assay [2], in assay [7], in assay [8], in [9] and in [10] was inactive.
`Cc1cc(Cl)ccc1OCC(=O)O`: the Potency entry in assay [1], in assay [3], in [4], in [5] and in assay [6] was “inactive” each time. Besides, the call in [2], in assay [7], in [8], in [9] and in assay [10] was inactive.
As for `COP(=O)(OC)C(O)C(Cl)(Cl)Cl` (centres undefined), the Potency entry in assay [1], in [3], in assay [4] and in [5] was “inactive” throughout. Further, the compound was called inactive in [2], in [7], in [8], in assay [9] and in assay [10].
In the case of `Oc1ccccc1-c1ccccc1`, the Potency result in [1], in assay [3], in assay [4] and in assay [5] was “inactive” each time. Also, the compound was classed as inactive in assay [2], in assay [7], in assay [8], in assay [9] and in assay [10].
For the compound `Nc1ccccc1`, the Potency entry in [1], in [3], in [4] and in assay [5] was “inactive” each time. The compound was classed as inactive in assay [2], in assay [7], in assay [8], in assay [9] and in assay [10].
For the compound `O=[N+]([O-])c1ccccc1O`, the Potency entry in assay [1], in assay [3], in assay [4] and in assay [5] was “inactive” throughout. The compound was classed as inactive in assay [2], in assay [7], in [8], in assay [9] and in assay [10].
On to `COP(=O)(OC)OC=C(Cl)Cl`, for which the call in [2], in assay [7], in assay [8], in assay [9] and in [10] was inactive. Also, the Potency entry in [3], in assay [4], in [5] and in [6] was “inactive” in each case.
For the compound `Nc1ccc(-c2ccc(N)cc2)cc1`, the Potency entry in assay [1], in assay [3], in assay [4] and in [5] was “inactive” in each case. The outcome in [2], in [7], in [8], in assay [9] and in [10] was inactive.
Consider `N#CS`, for which the Potency entry in assay [1], in [3], in assay [4] and in [5] was “inactive” throughout. Besides, the outcome in [7], in assay [8], in [9] and in assay [10] was inactive.
Consider `C[N+](C)(C)Cc1ccccc1`, for which the outcome in [2], in assay [7], in assay [8], in assay [9] and in assay [10] was inactive. For the same compound, the Potency result in assay [3], in assay [4] and in assay [5] was “inactive” each time.
With `CCC(=O)C(CC(C)N(C)C)(c1ccccc1)c1ccccc1` (centres undefined), the Potency entry in assay [1], in assay [3], in [4], in assay [5] and in assay [6] was “inactive” in each case. The compound was classed as inactive in assay [2], in assay [7], in assay [8], in assay [9] and in [10].
On to `C[C@]12CCC(=O)C=C1CC[C@@H]1[C@@H]2CC[C@]2(C)C(=O)CC[C@@H]12`, for which the Potency entry in assay [1], in assay [3], in assay [4] and in assay [5] was “inactive” throughout. Further, the compound was called inactive in assay [2], in assay [7], in assay [8], in assay [9] and in assay [10].
